Assay outcomes: PubChem BioAssay, several laboratories
PfM18AAP inh-1 = PfM18AAP inhibitors, malaria aminopeptidase, primary screen, biochemical, QFRET, recombinant enzyme; H-Glu-NHMec fluorogenic cleavage; AID 1822, 2009; hit rate 1.2% among 290,000; inhibition, % at 7.35 µM;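 active means inhibition above the campaign mean inhibition over all tested compounds plus 3 SD, cut at about 28% in these data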
GC-B act = human GC-B receptor activators, primary screen, HEK293 GC-B cells, cGMP TR-FRET, EC30 CNP. Atrial natriuretic peptide receptor 2 (Homo sapiens), P20594. 0% at EC30 CNP, 100% saturating CNP. activation, % at 10 µM. hit rate 0.11% among 370,000;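 active means activation at 10 µM reaching about 35% in either raw or pattern-adjusted values, limit read from the data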
Rce1 inh = yeast Rce1p protease inhibitors, primary screen, biochemical, fluorescence, cell-free homogeneous. AID 2563, 2010. CAAX prenyl protease 2 (Saccharomyces cerevisiae (strain ATCC 204508 / S288c)), Q03530. hit rate 0.27% among 290,000. calls only. yeast membranes, quenched prenylated peptide cleavage fluorescence;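 active means fall in fluorescence gain of 50% or more versus controls, with final raw signal at or below 3038400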
NPR1 activator = GC-A stimulated cGMP production enhancers – HEK293 GC-A cells, cGMP TR-FRET, EC30 ANP, primary screen; 0% at EC30 ANP, 100% saturating ANP; AID 1671463, 2021; hit rate 0.14% among 370,000; activation, % at 10 µM; Atrial natriuretic peptide receptor 1 (Homo sapiens), P16066; in the data active means activation above about 40%
PLCg1 inh = PLC-gamma1 enzyme inhibitors, primary screen, biochemical, fluorescence, purified enzyme. 1-phosphatidylinositol 4,5-bisphosphate phosphodiesterase gamma-1 (Homo sapiens), P19174. fluorogenic substrate. inhibition, % at 12.2 µM. hit rate 0.84% among 370,000
PLC-beta3 inh = human PLC-beta3 inhibitors, primary screen, biochemical, fluorescence; AID 720704, 2013; inhibition, % at 12.2 µM; hit rate 0.18% among 370,000; 1-phosphatidylinositol 4,5-bisphosphate phosphodiesterase beta-3 (Homo sapiens), Q01970; Purified PLC-beta3, fluorogenic substrate; in the data active means inhibition above about 11%
PfM18AAP inh-2 = PfM18AAP inhibitors, malaria aminopeptidase, confirmation, biochemical, QFRET, recombinant enzyme, triplicate; inhibition, % at 7.35 µM; H-Glu-NHMec fluorogenic cleavage; shares compounds with PfM18AAP inh-1; hit rate 28% among 2,400;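 active means mean inhibition over replicate wells above the hit cutoff set for the earlier primary screen, cut at about 29% in these data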
CTSL1 counter = cathepsin L1 inhibitors, retest, confirmation, counter-screen for PFM18AAP inhibitor project, biochemical, QFRET, triplicate. shares compounds with PfM18AAP inh-1. purified cathepsin L1, Z-Leu-Arg-MCA fluorescence. inhibition, % at 5.96 µM. 2,400 tested, under 10 active;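 active means average inhibition across replicates above the hit cutoff set in the earlier primary screen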
PLCgamma1 ctr = PLC-gamma1 enzyme inhibitors, counter-screen for PLC-beta3 inhibitor project, biochemical, fluorescence; shares compounds with PLCg1 inh; purified PLC-gamma1, fluorogenic substrate; inhibition, % at 12.3 µM; hit rate 3.1% among 3,300
PLCb3 confirm = PLC-beta3 inhibitor confirmation, biochemical, fluorescence, purified enzyme; AID 743261, 2014; inhibition, % at 12.3 µM; fluorogenic substrate fluorescence; shares compounds with PLCg1 inh; hit rate 1% among 3,300; in the data active means inhibition above about 11%
Each line names hits and unclear results; the compound was inactive in the other large screens (follow-up assays come after a bar, where shown). Compounds with a hit are over-represented: about 2.2% of the library has one in this group of screens. Unless noted, no stated cut-off is given here; in the data, active means inhibition above about 9.5%; inactive means the rest.

COC(=O)C(O)(c1c(C)[nH]n(-c2ccccc2)c1=O)C(F)(F)F (stereo unspecified)	none
O=C1NC(=O)N(Cc2ccco2)C(=O)/C1=C/c1ccc(-c2cccc([N+](=O)[O-])c2)o1	PfM18AAP inh-1 34 (no result: GC-B act, NPR1 activator, PLCg1 inh, PLC-beta3 inh) | PfM18AAP inh-2 inactive | CTSL1 counter inactive
Cc1cc(/C=C2\C(=O)NC(=O)N(c3ccc(Br)cc3)C2=O)c(C)n1-c1cc(C(=O)O)cc(C(=O)O)c1	PfM18AAP inh-1 35 | PfM18AAP inh-2 inactive | CTSL1 counter inactive
O=c1c2ccccc2nc(-c2ccoc2)n1-c1ccccc1Cl	none
O=C1NCN(c2ccccc2)C12CCN(C(c1ccccc1OC(F)(F)F)c1nnnn1C1CCCC1)CC2 (stereo unspecified)	PLCg1 inh 10.6 (no result: PfM18AAP inh-1, Rce1 inh) | PLCgamma1 ctr inactive | PLCb3 confirm inactive
CS(=O)(=O)N1Cc2cc(Br)ccc2-n2nncc2C1	none (no result: PfM18AAP inh-1, Rce1 inh)
O=C1NC(=S)NC(=O)C1=Cc1cccn1-c1ccc(O)cc1	PfM18AAP inh-1 34 | PfM18AAP inh-2 57 | CTSL1 counter inactive
N#CCC[C@H]1CC[C@]2(CCCN(Cc3ccccn3)C2)O1	none (no result: PfM18AAP inh-1, Rce1 inh)
N#CC1c2ccccc2-n2nncc2CN1C(=O)c1cccnc1 (stereo unspecified)	none (no result: PfM18AAP inh-1, Rce1 inh)
CN(C)CC#CCC(O)(c1ccccc1)C1CCCC1 (stereo unspecified)	PLC-beta3 inh 13 | PLCgamma1 ctr inactive | PLCb3 confirm inactive
O=C1CC[C@@]2(O)[C@H]3Cc4ccc(O)c5c4[C@@]2(CCN3CC2CC2)C1O5 (stereo partly specified)	none (no result: PfM18AAP inh-1, Rce1 inh)
O=c1[nH]c(=O)n(-c2cccc(F)c2)c(O)c1/C=C1\C=Nc2ccccc21	PfM18AAP inh-1 34 | PfM18AAP inh-2 45 | CTSL1 counter inactive
CCN1CCN(Cc2cccnc2)CC1	PLCg1 inh 9.7 | PLCgamma1 ctr inactive | PLCb3 confirm inactive
COc1cc(O)c2c(c1)/C=C/C[C@H](O)[C@H](O)[C@@H](O)/C=C/C[C@H](C)OC2=O	none (no result: PfM18AAP inh-1, Rce1 inh)
Brc1csc(N2CCNCC2)n1	none (no result: PfM18AAP inh-1, Rce1 inh)
Cc1ccc(C(=O)NCCN2CCC3(CC2)C(=O)NCN3c2ccccc2)cc1	none (no result: PfM18AAP inh-1, Rce1 inh)
CC12CC[C@H]3[C@@H](CCC4(O)C[C@H](O)CCC34/C=N/NC(=O)c3ccccc3F)C1(O)CCC2C1=CC(=O)OC1 (stereo partly specified)	PLCg1 inh 13.0 | PLCgamma1 ctr inactive | PLCb3 confirm inactive
Cc1cc(/C=C2\C(=O)NC(=O)N(c3cccc(F)c3)C2=O)c(C)n1-c1cc(C(=O)O)cc(C(=O)O)c1	none
O=C(NCCN1CCC2(CC1)C(=O)NCN2c1ccccc1)c1ccc(Cl)c(Cl)c1	none (no result: PfM18AAP inh-1, Rce1 inh)
O=C1CN=C(c2cccs2)c2c(sc3c2CCCC3)N1	none
O=C(Cn1cnc2sc3c(c2c1=O)CCCC3)NCCC(=O)N1CCC2(CC1)OCCO2	PLCg1 inh 9.7 | PLCgamma1 ctr inactive | PLCb3 confirm inactive
O=C1/C(=C/c2ccc3c(c2)OCO3)N2CCC1CC2	none
CN1c2ccc(Br)cc2[C@H]2NCC[C@H]2[C@H]1CO	none (no result: PfM18AAP inh-1, Rce1 inh)
Cc1cccc(CS(=O)(=O)Cc2ccc(C(=O)N3CCC4(CC3)OCCO4)o2)c1	PLCg1 inh 14, PLC-beta3 inh 11 | PLCgamma1 ctr inactive | PLCb3 confirm inactive
O=C(c1cccs1)C1CN2CCC1CC2 (stereo unspecified)	PLCg1 inh 10.2 | PLCgamma1 ctr inactive | PLCb3 confirm inactive
O=C1CN=C(c2ccccc2)c2c(sc3c2CCCC3)N1	PLCg1 inh 11 | PLCgamma1 ctr inactive | PLCb3 confirm inactive
Cc1ccc(-n2nc(C)c3c2NC(=O)CSC3c2ccc3c(c2)OCO3)cc1 (stereo unspecified)	PfM18AAP inh-1 35 | PfM18AAP inh-2 inactive | CTSL1 counter inactive
CCn1cc(C=C2C(=O)NC(=O)NC2=O)c2ccccc21	PfM18AAP inh-1 42 | PfM18AAP inh-2 38 | CTSL1 counter inactive
O=C(OCC(=O)c1ccc([N+](=O)[O-])cc1)/C(=C\c1ccc(Cl)cc1)NC(=O)c1ccccc1	PfM18AAP inh-1 40 | PfM18AAP inh-2 inactive | CTSL1 counter inactive
COc1ccccc1OCCCn1cc(C(C)=O)c2ccccc21	PLCg1 inh 13 | PLCgamma1 ctr inactive | PLCb3 confirm inactive
COc1ccccc1OCCCn1cc(C(=O)C2CC2)c2ccccc21	none
N/C(=N\N=C\c1ccc(O)cc1O)N[N+](=O)[O-]	PfM18AAP inh-1 44 | PfM18AAP inh-2 65 | CTSL1 counter inactive
O=C1NC(=O)N(c2ccc3c(c2)OCO3)C(=O)/C1=C\c1ccsc1	PfM18AAP inh-1 33 | PfM18AAP inh-2 inactive | CTSL1 counter inactive
NS(=O)(=O)c1nc[nH]c1[N+](=O)[O-]	PLCg1 inh 11 (no result: PfM18AAP inh-1, Rce1 inh) | PLCgamma1 ctr inactive | PLCb3 confirm inactive
CCOC(=O)[C@]12Cc3cc(C)ccc3[C@H]1N(C1CCCCC1)C(=O)c1cc(OC)ccc12	none (no result: PfM18AAP inh-1, Rce1 inh)
COc1ccccc1-n1c(-c2ccoc2)nc2ccccc2c1=O	PLC-beta3 inh 11 | PLCgamma1 ctr inactive | PLCb3 confirm inactive
O=C1/C(=C\c2cc3c(cc2Br)OCO3)N2CCC1CC2	PfM18AAP inh-1 37 (no result: GC-B act, NPR1 activator, PLCg1 inh, PLC-beta3 inh) | PfM18AAP inh-2 inactive | CTSL1 counter inactive
Cc1sc2ncn(CC(=O)N3CCC4(CC3)OCCO4)c(=O)c2c1C	none
O=C(O)c1ccc(-n2c(O)c(/C=C3\C=Nc4ccccc43)c(=O)[nH]c2=O)cc1	PfM18AAP inh-1 48 | PfM18AAP inh-2 53 | CTSL1 counter inactive
CCCCCN1C(=O)c2ccccc2[C@@]2(C(=O)OCC)Cc3cc(OC)ccc3[C@@H]12	none (no result: PfM18AAP inh-1, Rce1 inh)
COC(=O)Cn1cc(C=C2C(=O)NC(=O)NC2=O)c2ccccc21	PfM18AAP inh-1 49 | PfM18AAP inh-2 30 | CTSL1 counter inactive
COc1ccc2c3c([nH]c2c1)[C@H](C=C(C)C)N1C(=O)[C@@H]2CCCN2C(=O)[C@@H]1C3	none (no result: PfM18AAP inh-1, Rce1 inh)
